Some test systems named below: NCI-H23 lung; NCI-H226 lung; NCI-H322M lung; HOP-62 NSCLC; NCI-H460 lung; NCI-H522 lung; A549/ATCC NSCLC; 786-0 renal; COLO 205 colon; DU-145 prostate; K-562 leukemia; MDA-MB-231 breast; SF-268 CNS; SF-295 CNS; SF-539 CNS; UACC-257 melanoma; M14 melanoma; HOP-92 NSCLC; MALME-3M melanoma; RXF 393 renal.
Common to all, as to experiment: NCI-60 one-dose screen, 48 h (100 = growth as untreated, 0 = no growth, -100 = all killed)
What all share (settings): 10 µM

Each structure is given as a SMILES string. This is part of a sample that, as a whole, favours compounds with a hit. Of some 83,000 tested, about 20% had one in any assay.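 Single-dose data. Exposure time 48 hours. Values below 10 considered active.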 A number with no mark means an inactive call. The source made the active and inactive calls.

Consider `Cc1cc(C)c(C[N+](C)(C)C)c(C)c1C`, for which the growth in the test with NCI-H23 lung is 3.56% (active); in the test on NCI-H226 lung, 11.7%; with NCI-H322M lung, 1.22% (active); in the test with HOP-62 NSCLC, 5.53% (active); with NCI-H460 lung it was 5.07% (active); in the test on NCI-H522 lung it was -39.5% (active). The growth with A549/ATCC NSCLC is 5.53% (active); with 786-0 renal it was 4.58% (active); in the test on COLO 205 colon, 0.186% (active); in the test with DU-145 prostate it was 5.6% (active); in the test on K-562 leukemia it was 7.21% (active); in the test with MDA-MB-231 breast, -12.6% (active). Besides, the growth with SF-268 CNS is 2.43% (active); with SF-295 CNS, 2.12% (active); with SF-539 CNS it was -7.58% (active); in the test on UACC-257 melanoma, 16.9%; in the test with M14 melanoma, 10.5%.

In the case of `COc1ccc(/C=C(\C)[N+](=O)[O-])cc1OC`, the growth is 64.7% in the test with NCI-H23 lung; 68.9% in the test with NCI-H226 lung; 64.9% in the test with NCI-H322M lung; 63% with HOP-62 NSCLC; -9.49% (active) in the test with HOP-92 NSCLC; -69.4% (active) in the test with NCI-H522 lung. The growth is 36.3% with A549/ATCC NSCLC; -44.2% (active) in the test on 786-0 renal; -80.5% (active) in the test on COLO 205 colon; 18.6% with DU-145 prostate; -9.93% (active) with K-562 leukemia; -72.2% (active) in the test on MALME-3M melanoma. The growth in the test on MDA-MB-231 breast was 77.9%; in the test on SF-268 CNS, 12%; with SF-295 CNS, 69%; with SF-539 CNS, 62.8%; with UACC-257 melanoma, -80.4% (active); with M14 melanoma it was -41.9% (active).

On to `C[C@@H]1C[C@@H]([C@H](O)CC2CC(=O)NC(=O)C2)C(=O)[C@@H](C)C1`, for which the growth was -3.78% (active) in the test on NCI-H23 lung; 11.6% with NCI-H226 lung; 2.7% (active) in the test with NCI-H322M lung; 3.86% (active) with HOP-62 NSCLC; 4.51% (active) in the test on NCI-H460 lung; -15.6% (active) in the test on NCI-H522 lung. The growth was 0.381% (active) in the test on A549/ATCC NSCLC; 0.349% (active) in the test with 786-0 renal; -14.9% (active) in the test with COLO 205 colon; 4.37% (active) in the test with DU-145 prostate; 1.97% (active) in the test with MALME-3M melanoma; 0.445% (active) in the test on MDA-MB-231 breast. The growth was 5.71% (active) with SF-268 CNS; 2.62% (active) with SF-295 CNS; -5.66% (active) in the test with SF-539 CNS; -4.83% (active) in the test on UACC-257 melanoma; -9.1% (active) in the test with M14 melanoma.

As to `NNc1ccccc1`, the growth in the test on NCI-H23 lung is 108%; in the test with NCI-H226 lung, 96.3%; with NCI-H322M lung it was 114%; in the test with HOP-62 NSCLC, 85.4%; in the test on NCI-H460 lung, 60.4%; with A549/ATCC NSCLC, 84.3%. Besides, the growth was 79.7% with 786-0 renal; 85.4% in the test on COLO 205 colon; 98.4% with DU-145 prostate; 19.5% with K-562 leukemia; 118% with MALME-3M melanoma; 89.8% with MDA-MB-231 breast. The growth in the test on RXF 393 renal is 123%; in the test on SF-268 CNS, 82.6%; with SF-295 CNS, 80.5%; in the test on SF-539 CNS, 99.3%; with UACC-257 melanoma it was 107%; in the test with M14 melanoma, 46.6%.

Turning to `CC(C)C1(NC(=O)C2CC3c4cccc5[nH]cc(c45)CC3N(C)C2)OC2(O)C3CCCN3C(=O)C(Cc3ccccc3)N2C1=O` (stereo not drawn), the growth was 99.4% with NCI-H23 lung; 103% with NCI-H226 lung; 118% with NCI-H322M lung; 110% in the test on HOP-62 NSCLC; 109% with NCI-H460 lung; 82.1% in the test with NCI-H522 lung. Besides, the growth with A549/ATCC NSCLC is 107%; in the test with 786-0 renal it was 96.3%; in the test on COLO 205 colon, 106%; in the test with DU-145 prostate, 104%; in the test on K-562 leukemia it was 69.8%; with MALME-3M melanoma, 98.8%. The growth in the test on MDA-MB-231 breast was 86.9%; in the test on RXF 393 renal it was 96.6%; in the test with SF-268 CNS, 93.1%; in the test with SF-295 CNS it was 106%; in the test with SF-539 CNS, 98.8%; in the test on UACC-257 melanoma it was 93.7%. In addition, the growth in the test with M14 melanoma was 103%.

For `CC(=O)Nc1c2sscc-2n(C)c1=O`, the growth is -95.3% (active) in the test with NCI-H23 lung; -100% (active) in the test with NCI-H226 lung; -100% (active) with NCI-H322M lung; -100% (active) in the test on HOP-62 NSCLC; -77.4% (active) in the test on NCI-H460 lung; -90.8% (active) in the test with NCI-H522 lung. The growth was -65% (active) in the test with A549/ATCC NSCLC; -100% (active) in the test with 786-0 renal; -87.1% (active) in the test on COLO 205 colon; -100% (active) in the test with DU-145 prostate; -72.9% (active) with K-562 leukemia; -89.7% (active) with MALME-3M melanoma. The growth in the test on MDA-MB-231 breast is -92.4% (active); in the test on RXF 393 renal, -92.5% (active); in the test with SF-268 CNS, -80.4% (active); in the test on SF-295 CNS, -96.5% (active); in the test on SF-539 CNS, -94.9% (active); in the test with UACC-257 melanoma, -44.5% (active). Besides, the growth in the test on M14 melanoma is -96.7% (active).

Turning to `Cc1ccc(NC(=O)CBr)cc1`, the growth in the test with NCI-H23 lung was 91.7%; in the test on NCI-H226 lung, 103%; in the test on NCI-H322M lung, 99.4%; in the test with NCI-H460 lung, 105%; in the test with HOP-92 NSCLC, 96%; in the test with NCI-H522 lung, -55.6% (active). Besides, the growth is 107% in the test with 786-0 renal; 108% in the test on COLO 205 colon; 105% in the test with DU-145 prostate; 70.8% in the test on K-562 leukemia; 87.5% in the test on MALME-3M melanoma; 95.1% with MDA-MB-231 breast. The growth with RXF 393 renal was 102%; in the test with SF-268 CNS, 104%; with SF-295 CNS it was 103%; in the test with SF-539 CNS, 111%; with M14 melanoma it was 97.6%.

In the case of `O=[N+]([O-])/C=C\c1ccc2c(c1)OCO2`, the growth in the test on NCI-H23 lung is 87.2%; with NCI-H226 lung, 103%; in the test with NCI-H322M lung, 113%; in the test on NCI-H460 lung, 84.8%; with HOP-92 NSCLC it was 79.3%; in the test with NCI-H522 lung, 72.2%. The growth with A549/ATCC NSCLC is 81.7%; in the test on 786-0 renal, 89.6%; with COLO 205 colon, 89.8%; with DU-145 prostate, 88.7%; in the test on K-562 leukemia, 78.2%; in the test with MDA-MB-231 breast, 101%. The growth with RXF 393 renal is 74.4%; with SF-268 CNS, 86.7%; with SF-295 CNS, 83.3%; in the test on SF-539 CNS, 94.8%; in the test on UACC-257 melanoma, 75%; in the test with M14 melanoma it was 76.6%.

(Values after PubChem BioAssay (NCI).)
